Test [1] is described as follows: resazurin metabolic signal in HepG2 cells – cell-based, resazurin fluorescence, 24 h, PK04 Diversity Set, profiling panel (AID 1172). As to conditions: HepG2 viability, higher = more signal. A general note: Resazurin is reduced to fluorescent resorufin, in cell work by metabolically active cells.
A short description of test [2]: budding yeast growth changes without added modifier – OD600, strain BY4716, 24 h, basal condition, primary screen (AID 1173). The conditions noted are these: S. cerevisiae BY4716 growth, OD600, 24 h; higher = more signal, called active from +8 up or from −8 down.
Test [3] in a line: viability profiling in MM1S myeloma cells – cell-based, resazurin fluorescence, basal, 24 h, PK04 Diversity Set, profiling panel (AID 1174). The conditions noted are these: higher = more signal, called active from +8 up or from −8 down.
Test [4] deals with Dihydroorotate dehydrogenase (quinone), mitochondrial (Plasmodium falciparum (isolate 3D7)) (UniProt Q08210). Put plainly: inhibition of P. falciparum DHODH – biochemical, C-terminal His tag, absorbance 600 nm, primary screen (AID 1175).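 Also: recombinant parasite enzyme with a five histidine tag at its C terminus.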 The conditions noted are these: PfDHODH enzyme, DCIP absorbance 600 nm; higher = more signal, called active from +8 up or from −8 down.
Sequence of Dihydroorotate dehydrogenase (quinone), mitochondrial (Plasmodium falciparum (isolate 3D7)) (Q08210 whole entry, looked up): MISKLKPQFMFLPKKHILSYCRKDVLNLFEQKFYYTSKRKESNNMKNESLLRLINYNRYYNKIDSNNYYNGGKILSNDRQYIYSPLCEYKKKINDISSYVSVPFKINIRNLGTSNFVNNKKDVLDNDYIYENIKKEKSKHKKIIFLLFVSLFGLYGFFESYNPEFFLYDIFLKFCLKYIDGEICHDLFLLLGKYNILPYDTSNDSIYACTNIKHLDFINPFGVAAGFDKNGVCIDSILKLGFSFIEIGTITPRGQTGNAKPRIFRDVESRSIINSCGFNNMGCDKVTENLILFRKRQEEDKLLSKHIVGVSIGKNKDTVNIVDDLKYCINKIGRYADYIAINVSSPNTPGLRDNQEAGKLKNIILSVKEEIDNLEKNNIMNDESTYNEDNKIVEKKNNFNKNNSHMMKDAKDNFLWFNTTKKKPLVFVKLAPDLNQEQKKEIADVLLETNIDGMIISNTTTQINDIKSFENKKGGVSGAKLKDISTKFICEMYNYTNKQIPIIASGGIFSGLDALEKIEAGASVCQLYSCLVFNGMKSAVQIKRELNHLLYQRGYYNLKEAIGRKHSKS
A short description of test [5]: inhibition of PAO1 biofilm formation – strain PAO1, LB-PBS medium, absorbance 600 nm, primary screen (AID 1176). As to conditions: P. aeruginosa PAO1 growth/biofilm, A600, 12 h; higher = more signal.
Test [6] is described as follows: growth modulation of vineyard yeast isolate – strain RM11-1a, OD600, basal, 24 h, primary screen (AID 1177).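 Also: cultures grown under basal conditions with no added stressor.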 As to conditions: S. cerevisiae RM11-1a growth, OD600, 24 h; higher = more signal, called active from +8 up or from −8 down.
Test [7] in a line: growth of efflux-deficient E. coli DRC39 – strain DRC39, OD650, 24 h, E. coli filamentation inducers, primary screen (AID 1178).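 Also: growth measured as culture turbidity by optical density at 650 nm.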 The conditions noted are these: E. coli DRC39 acrAB, higher = more signal, called active from +8 up or from −8 down.
Test [8] can be described thus: growth of efflux-deficient E. coli DRC39 – strain DRC39, OD650, 48 h, E. coli filamentation inducers, primary screen (AID 1179).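 Also: screen aims at cell division blockers that make cells filament.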 As to conditions: E. coli DRC39 delta-acrAB growth, higher = more signal, called active from +8 up or from −8 down.
Test [9] can be described thus: viability profiling in RPMI8226 myeloma cells – cell-based, resazurin fluorescence, basal, 24 h, PK04 Diversity Set, profiling panel (AID 1180).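 Also: RPMI8826 multiple myeloma cell line at 5000 cells per well.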 The conditions noted are these: higher = more signal.
Test [10] has as its target E3 ubiquitin-protein ligase XIAP (Homo sapiens) (UniProt P98170). Nature of the test: small molecules binding XIAP protein – biophysical, small-molecule microarray, fluorescence 635 nm, primary screen (AID 1181).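 Also: score merges 667 nm emission and signal to noise over triplicate slides.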 As to conditions: higher = more signal.
In test [11] the test system is XIP peptide (Xip251-270) binding. Put plainly: XIP fragment 251-270 binding compounds – biochemical, small-molecule microarray, fluorescence 635/667 nm, 0.1 µg/mL protein, primary screen (AID 1182). The conditions noted are these: fluorescent protein binding, 635 nm, higher = more signal, called active from +8 up or from −8 down.
The subject of test [12] is XIP peptide (Xip251-270). Put plainly: compounds binding XIP fragment 251-270 – biochemical, small-molecule microarray, fluorescence 635/667 nm, 0.5 µg/mL protein, primary screen (AID 1183). As to conditions: fluorescence 635 nm, higher = more signal.
The nature of test [13]: blood-stage malaria parasite viability loss – strain 3D7, DAPI fluorescence, 100 nL, primary screen (AID 1184).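 Also: parasites grown inside human red blood cells in medium with human serum.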 As to conditions: P. falciparum 3D7 growth, 3 d, higher = more signal.
The target in test [14] is Homeobox protein Hox-A13 (Mus musculus) (UniProt Q62424). Put plainly: disruptors of Hoxa13 oligonucleotide interaction – biochemical, fluorescence polarization, labeled oligonucleotide, primary screen (AID 1185). As to conditions: Hoxa13:DNA binding, 15 min, higher = more signal, called active from +8 up or from −8 down.
Sequence of Homeobox protein Hox-A13 (Mus musculus) (Q62424 whole entry, looked up): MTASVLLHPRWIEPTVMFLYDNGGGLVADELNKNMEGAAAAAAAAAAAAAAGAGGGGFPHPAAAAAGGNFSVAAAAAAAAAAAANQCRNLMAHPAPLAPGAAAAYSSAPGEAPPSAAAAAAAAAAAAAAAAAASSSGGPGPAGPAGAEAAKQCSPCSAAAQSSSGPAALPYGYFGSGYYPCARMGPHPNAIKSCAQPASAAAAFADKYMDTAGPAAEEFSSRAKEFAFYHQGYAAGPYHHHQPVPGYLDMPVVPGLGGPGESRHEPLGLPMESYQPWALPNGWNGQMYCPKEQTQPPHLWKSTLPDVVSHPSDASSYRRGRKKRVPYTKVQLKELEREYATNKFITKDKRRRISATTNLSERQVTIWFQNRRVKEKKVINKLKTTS
Test [15] is described as follows: blockers of DNA damage checkpoint Chk1 activation – imaging, HeLa, hydroxyurea, phospho-Chk1 antibody, percent positive cells, primary screen (AID 1186). As to conditions: hydroxyurea-induced phospho-Chk1 immunofluorescence imaging, higher = more signal.
Test [16] in a line: blockers of DNA damage checkpoint Chk1 activation – imaging, HeLa, hydroxyurea, phospho-Chk1 nuclear intensity, primary screen (AID 1187). As to conditions: hydroxyurea-induced phospho-Chk1 immunofluorescence imaging, higher = more signal.

This note sets out measurements from PubChem BioAssay.

Calls of active or inactive are those of the source. Unless noted, no rule for the calls is given here.

Sequence of E3 ubiquitin-protein ligase XIAP (Homo sapiens) (P98170 whole entry, looked up, the tested form may be a part): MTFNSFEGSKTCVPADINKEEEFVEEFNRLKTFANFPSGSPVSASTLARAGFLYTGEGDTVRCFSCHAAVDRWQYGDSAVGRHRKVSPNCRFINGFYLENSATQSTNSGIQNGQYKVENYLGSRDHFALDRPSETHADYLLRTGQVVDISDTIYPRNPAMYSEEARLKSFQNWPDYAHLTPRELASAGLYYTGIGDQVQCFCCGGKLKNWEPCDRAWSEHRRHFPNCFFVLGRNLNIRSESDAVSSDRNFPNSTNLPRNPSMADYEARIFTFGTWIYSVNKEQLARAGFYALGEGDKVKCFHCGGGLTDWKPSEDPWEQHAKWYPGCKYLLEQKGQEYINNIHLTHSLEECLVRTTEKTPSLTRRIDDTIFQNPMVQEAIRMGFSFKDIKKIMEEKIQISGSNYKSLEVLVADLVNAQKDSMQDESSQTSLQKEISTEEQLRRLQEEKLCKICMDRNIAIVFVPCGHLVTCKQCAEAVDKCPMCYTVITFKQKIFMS

Take `Cc1ccc(NN2C(C(O)c3c(F)cccc3Cl)C=CC3C(=O)N(C4CCCCC4)C(=O)C32)cc1` (centres undefined): the z-score was 0.703 in [1]; -0.074 (inactive) in test [2]; 0.0812 (inactive) in test [3]; 1.47 (inactive) in test [5]; -0.717 (inactive) in test [6]; -0.452 (inactive) in [7]. The z-score in test [8] was 0.432 (inactive); in test [9], 0.262; in test [13], -0.216; in test [14] it was -3.84 (inactive); in test [15], -0.0771 (inactive); in test [16], -0.369 (inactive). The composite z-score in [4] is -1.12 (inactive); in test [10], 0.122; in test [11], -0.391 (inactive); in [12], 0.696.
Take `COc1cccc(C)c1NC(=O)O[C@H]1[C@H](OC(=O)Nc2ccccc2-c2ccccc2)[C@H](OC(=O)Nc2ccccc2-c2ccccc2)[C@@H](OC)O[C@@H]1CO`: the z-score was -0.589 in [1]; -0.342 (inactive) in [2]; -1.13 (inactive) in [3]; 1.11 (inactive) in [5]; 1.25 (inactive) in test [6]; -0.469 (inactive) in [7]. In addition, the z-score was 0.0517 (inactive) in [8]; -0.575 in [9]; -2.51 in [13]; -1.28 (inactive) in test [14]; -0.8 (inactive) in test [15]; -1.12 (inactive) in test [16]. Besides, the composite z-score in test [4] is -0.0569 (inactive); in test [10], 0.248; in test [11] it was 0.201 (inactive); in test [12], 0.729.
With `CC(C)NC(=O)[C@@]1(c2ccc([N+](=O)[O-])cc2)CC(=O)N(C2CCCCC2)[C@@H]1c1ccc(CO)cc1`, the z-score in test [1] is 1.2; in test [2] it was 0.178 (inactive); in test [3], 1.16 (inactive); in [5] it was -0.0249 (inactive); in test [6], 0.852 (inactive); in [7], 0.389 (inactive). Further, the z-score in test [8] was 1.29 (inactive); in test [9] it was 0.367; in [13], -0.385; in [14], -3.11 (inactive); in test [15] it was 0.127 (inactive); in test [16] it was 0.0865 (inactive). Further, the composite z-score is 1 (inactive) in test [4], 0.112 in [10], 1.15 (inactive) in test [11] and 0.786 in [12].
Regarding `COCCOC(=O)N1C(=O)[C@@]2(c3cc(C#CC4(O)CCCCCC4)ccc31)[C@H](c1ccc(O)cc1)N1[C@H](c3ccccc3)[C@H](c3ccccc3)OC(=O)[C@H]1[C@@H]2C(=O)N1CCN(c2ncccn2)CC1`, the z-score in test [1] was 0.0439; in test [2] it was -0.31 (inactive); in test [3] it was -0.705 (inactive); in [5], 0.654 (inactive); in [6], 0.326 (inactive); in test [7], -0.462 (inactive). The z-score in [8] is 0.0188 (inactive); in [9], -0.528; in test [13], -1.99; in test [14], -1.62 (inactive); in test [15], 0.13 (inactive); in test [16] it was 0.232 (inactive). For the same compound, the composite z-score in test [4] is 0.244 (inactive); in [10] it was 0.0487; in test [11], 0.0849 (inactive); in test [12], 0.699.
For the compound `C=CC[C@@H](OC(=O)Nc1ccc(OC)cc1)c1ccc(O)c(F)c1`, the z-score in [1] is -1.33; in [2], -16.3 (active); in test [3] it was -1.32 (inactive); in [5] it was 0.79 (inactive); in [6], -22 (active); in [7], 0.924 (inactive). Also, the z-score is 0.41 (inactive) in test [8]; -0.895 in [9]; 0.765 in [13]; -3.65 (inactive) in test [14]; 0.0919 (inactive) in test [15]; 0.0113 (inactive) in [16]. Further, the composite z-score in test [4] is -2.55 (inactive); in [10], -0.0441; in [11], 1.29 (inactive); in test [12], -1.1.
For the compound `COc1cccc(C)c1NC(=O)O[C@H]1[C@H](OC(=O)Nc2ccc3c(c2)OCO3)[C@@H](OC(=O)Nc2ccc3c(c2)OCO3)[C@@H](OC)O[C@@H]1CO`, the z-score is -0.808 in test [1]; 1.21 (inactive) in test [2]; -1.06 (inactive) in [3]; 3.29 (inactive) in [5]; 2.4 (inactive) in test [6]; 1.5 (inactive) in [7]. In addition, the z-score was -0.1 (inactive) in test [8]; -0.939 in test [9]; -2.44 in [13]; -10.8 (active) in test [14]; -0.088 (inactive) in test [15]; -0.224 (inactive) in [16]. Also, the composite z-score in test [4] is -0.191 (inactive); in test [10], 0.196; in test [11], 0.519 (inactive); in test [12], -0.0963.
`CCCN1C(=O)[C@@]2(Cc3ccccc31)N=C(c1ccc(OCCCO)cc1)O[C@H]2c1ccccc1`: the z-score was 0.293 in test [1]; -3.07 (inactive) in test [2]; -2 (inactive) in test [3]; -0.124 (inactive) in test [5]; 0.806 (inactive) in test [6]; -0.305 (inactive) in test [7]. The z-score in test [8] was -1.03 (inactive); in test [9] it was -1.7; in test [13], -1.65; in test [14], -6.04 (inactive); in test [15] it was -0.0494 (inactive); in test [16], 0.365 (inactive). Besides, the composite z-score in test [4] was -0.172 (inactive); in test [10], -0.212; in [11], 0.468 (inactive); in test [12] it was 0.828.
In the case of `CC(=O)NCCCC[C@@H]1NC(=O)[C@@H]2C[C@H](C(=O)NCCCCCN)[C@H](c3cccc(OCCO)c3)N2C1=O`, the z-score is 0.619 in [1]; -0.659 (inactive) in test [2]; 0.427 (inactive) in test [3]; 0.392 (inactive) in test [5]; -1.42 (inactive) in test [6]; 1.03 (inactive) in test [7]. Moreover, the z-score in test [8] is 1.9 (inactive); in test [9] it was 0.0926; in [13], 0.0297; in [14], -2.54 (inactive); in test [15] it was -1.16 (inactive); in [16], -0.913 (inactive). In addition, the composite z-score in test [4] is -0.585 (inactive); in test [10] it was 0.087; in [11] it was 0.845 (inactive); in [12] it was 0.878.
With `CN(C)C(=O)[C@@]1(Cc2ccccc2)N=C(c2ccc(OCCCO)cc2)O[C@H]1c1ccccc1`, the z-score in [1] was 1.6; in test [2], -1.92 (inactive); in test [3], 0.857 (inactive); in [5] it was -0.345 (inactive); in [6], 0.319 (inactive); in test [7], 0.0862 (inactive). For the same compound, the z-score is -0.146 (inactive) in [8]; 1.16 in test [9]; -1.58 in test [13]; -6.14 (inactive) in test [14]; -0.499 (inactive) in test [15]; -0.304 (inactive) in [16]. Besides, the composite z-score in test [4] was -0.177 (inactive); in test [10], -0.205; in test [11], 1.66 (inactive); in test [12] it was 0.444.
